These results are taken from PubChem BioAssay (EPA / NIEHS).

Inconclusive results are not listed. The source made the active and inactive calls. The calls were made as follows, unless noted: active = hit-call score of the fitted dose curve at least 0.9, where 1 is the maximum; inconclusive = response in the unintended direction; inactive = score below 0.9.

A short description of assay [1]: BSK_4H_Eotaxin3: BioMAP Diversity Plus: 4H Assay for Eotaxin 3 Biomarker Activity (AID 2283000; active = hit-call score of the fitted dose curve at least 0.9, where 1 is the maximum; inactive = score below 0.9;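 as to outcome: CCL26 protein level quantified by ELISA in parallel with SRB cytotoxicity check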). Particulars: primary human endothelial cells (HUVEC); actives raise or lower the signal. The essentials: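 Chemicals were added to human umbilical vein endothelium cultures, and Eotaxin-3 was quantified by ELISA at 24 h. Values were derived by bidirectional fitting with DMSO serving as negative control and activity baseline.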

In assay [2] the target is human Peroxisome Proliferator-activated Receptor delta (PPARd), PPARD (gene 5467) (UniProt Q03181). Nature of the assay: ATG_PPARd_TRANS: Attagene TRANS-FACTORIAL HepG2 Assay for human Peroxisome Proliferator-activated Receptor delta (PPARd) (AID 2283002). The essentials: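 Cell-based TRANS reporter: HepG2, transient MRTU transfection, 24 h exposure. Readout = reporter mRNA (RT-PCR/CE, 6-FAM). Gain-of-signal fit vs DMSO control.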

Read-out in assay [3]: Intercellular Adhesion Molecule 1 (ICAM1), ICAM1 (gene 3383)
Nature of the assay: BSK_3C_ICAM1: BioMAP Diversity Plus: 3C Assay for Intercellular Adhesion Molecule 1 (ICAM1) Biomarker Activity (AID 2283003; active = hit-call score of the fitted dose curve at least 0.9, where 1 is the maximum; inactive = score below 0.9). Particulars: primary human endothelial cells (HUVEC); actives raise or lower the signal. In a few lines: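 ICAM-1 levels measured by ELISA after HUVEC cultures in the 3C system had been dosed for 24 h. Gain or loss of signal relative to DMSO was fitted in both directions.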

For assay [4], the target named is human Retinoic Acid Receptor beta (RARb), RARB (gene 5915) (UniProt P10826). Nature of the assay: ATG_RARb_TRANS: Attagene TRANS-FACTORIAL HepG2 Assay for human Retinoic Acid Receptor beta (AID 2283004). The essentials:
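Transient transfection of HepG2 with multiple reporter units → chemical dosing, 24 h → total RNA isolation → RT with oligo(dT) → reporter-specific PCR, 6-FAM primer extension, HpaI digest → capillary electrophoresis. Positive direction vs DMSO control.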

Assay [5] has as its target Retinoic acid receptor alpha (Homo sapiens) (UniProt P10276). As to the kind of experiment: ATG_RARa_TRANS: Attagene TRANS-FACTORIAL HepG2 Assay for human Retinoic Acid Receptor alpha (RARa) (AID 2283005).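 As to AC50: potency for increased reporter signal meaning RARa activation over DMSO.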 The essentials:
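Reporter transcripts, measured by RT-PCR with fluorescent labeling and capillary electrophoresis after 24 h dosing, reflect activity of an exogenous human RARa–GAL4 fusion in transiently transfected HepG2. Fitted for increase relative to DMSO.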

A short description of assay [6]: BSK_3C_Proliferation: Cell Proliferation Assessment in the BioMAP Diversity Plus: 3C Assay (AID 2283006; active = hit-call score of the fitted dose curve at least 0.9, where 1 is the maximum; inactive = score below 0.9;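 as to AC50: potency may reflect either rise or fall in cell number versus DMSO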). Conditions: primary human endothelial cells (HUVEC). The essentials:
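Read-out is total protein by SRB absorbance at 560 nm, taken as a proxy for relative cell number. Primary human umbilical vein endothelium cultured below confluence was dosed for 48 h, TCA-fixed and SRB-stained; curves were fitted bidirectionally versus DMSO.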

Assay [7] concerns the target Peroxisome proliferator-activated receptor gamma (Homo sapiens) (UniProt P37231). As to the kind of experiment: ATG_PPARg_TRANS: Attagene TRANS-FACTORIAL HepG2 Assay for human Peroxisome Proliferator-activated Receptor-gamma (PPARg) (AID 2283007). In a few lines: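 Transient transfection of HepG2 with GAL4-UAS-driven reporter units; chemical dosing 24 h; total RNA → oligo(dT) RT → PCR with reporter primers → 6-FAM primer extension → HpaI digest 2 h 37 C → capillary electrophoresis. Positive direction vs DMSO.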

The target in assay [8] is Nuclear receptor subfamily 1 group I member 2 (Homo sapiens) (UniProt O75469). As to the kind of experiment: ATG_PXR_TRANS: Attagene TRANS-FACTORIAL HepG2 Assay for human Pregnane X Receptor (PXR) (AID 2283008). In a few lines: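 Measures mRNA induction of a GAL4-UAS-driven reporter in human HepG2 cells transiently expressing PXR fused to Gal4, following 24 h treatment. DMSO served as negative control and baseline.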

In assay [9] the target is human Retinoic Acid Receptor gamma (RARg), RARG (gene 5916) (UniProt P13631). As to the kind of experiment: ATG_RARg_TRANS: Attagene TRANS-FACTORIAL HepG2 Assay for human Retinoic Acid Receptor gamma (RARg) (AID 2283009). The essentials: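 Transient transfection of HepG2 with multi-reporter constructs, then 24 h chemical treatment. Total RNA isolated, reverse-transcribed, PCR-amplified, fluorescently labelled and resolved by capillary electrophoresis; activity scored as mRNA induction versus DMSO.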

The target of assay [10] is human Peroxisome Proliferator-activated Receptor alpha (PPARa), PPARA (gene 5465) (UniProt Q07869). Nature of the assay: ATG_PPARa_TRANS: Attagene TRANS-FACTORIAL HepG2 Assay for human Peroxisome Proliferator-activated Receptor alpha (PPARa) (AID 2283001). The essentials:
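Read-out is fluorescence of reporter cDNA fragments resolved by capillary electrophoresis after RT-PCR. Human HepG2 liver cells carried transfected PPARa-Gal4 chimera and GAL4-UAS reporter units, treated 24 h; activity scored as increase over DMSO.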

Sequence of human Retinoic Acid Receptor gamma (RARg), RARG (gene 5916) (P13631 whole entry, looked up): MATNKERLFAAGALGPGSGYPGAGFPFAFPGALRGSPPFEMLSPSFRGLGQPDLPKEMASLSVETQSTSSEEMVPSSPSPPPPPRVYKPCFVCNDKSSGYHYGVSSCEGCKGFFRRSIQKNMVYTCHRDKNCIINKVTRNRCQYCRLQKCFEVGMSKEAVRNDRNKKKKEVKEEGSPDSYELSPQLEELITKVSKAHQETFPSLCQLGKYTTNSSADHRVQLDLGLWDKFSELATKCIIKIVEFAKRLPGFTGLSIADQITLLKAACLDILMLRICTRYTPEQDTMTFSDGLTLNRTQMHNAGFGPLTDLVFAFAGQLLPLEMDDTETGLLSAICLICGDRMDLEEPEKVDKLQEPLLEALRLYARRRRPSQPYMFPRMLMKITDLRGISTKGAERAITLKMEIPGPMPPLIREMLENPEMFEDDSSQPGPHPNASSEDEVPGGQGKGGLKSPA
Sequence of Peroxisome proliferator-activated receptor gamma (Homo sapiens) (P37231 whole entry, looked up, the tested form may be a part): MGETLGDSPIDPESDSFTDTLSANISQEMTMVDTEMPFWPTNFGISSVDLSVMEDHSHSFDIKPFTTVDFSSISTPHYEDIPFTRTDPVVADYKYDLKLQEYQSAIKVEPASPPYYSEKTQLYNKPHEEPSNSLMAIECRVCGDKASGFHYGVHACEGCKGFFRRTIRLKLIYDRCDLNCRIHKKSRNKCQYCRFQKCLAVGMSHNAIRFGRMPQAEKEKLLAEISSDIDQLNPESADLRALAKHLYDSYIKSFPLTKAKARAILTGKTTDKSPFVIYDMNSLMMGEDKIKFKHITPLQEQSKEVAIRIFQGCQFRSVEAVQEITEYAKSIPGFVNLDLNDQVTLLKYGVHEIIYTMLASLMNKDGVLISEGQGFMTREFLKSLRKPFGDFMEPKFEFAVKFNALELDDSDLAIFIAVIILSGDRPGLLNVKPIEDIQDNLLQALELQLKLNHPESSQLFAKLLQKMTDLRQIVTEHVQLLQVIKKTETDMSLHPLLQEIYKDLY
Sequence of Retinoic acid receptor alpha (Homo sapiens) (P10276 whole entry, looked up, the tested form may be a part): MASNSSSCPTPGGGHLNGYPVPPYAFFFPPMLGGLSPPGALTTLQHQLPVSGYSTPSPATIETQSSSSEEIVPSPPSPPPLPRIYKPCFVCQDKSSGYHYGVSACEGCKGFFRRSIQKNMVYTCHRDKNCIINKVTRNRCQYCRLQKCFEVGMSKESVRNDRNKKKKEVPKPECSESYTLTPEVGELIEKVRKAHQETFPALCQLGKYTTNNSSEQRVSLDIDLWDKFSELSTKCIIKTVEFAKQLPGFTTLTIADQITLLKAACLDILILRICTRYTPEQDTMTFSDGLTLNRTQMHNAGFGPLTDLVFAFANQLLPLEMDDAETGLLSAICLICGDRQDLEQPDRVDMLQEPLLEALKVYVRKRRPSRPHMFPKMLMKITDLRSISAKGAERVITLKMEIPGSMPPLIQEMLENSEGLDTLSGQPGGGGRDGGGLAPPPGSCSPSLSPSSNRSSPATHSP
Sequence of Nuclear receptor subfamily 1 group I member 2 (Homo sapiens) (O75469 whole entry, looked up, the tested form may be a part): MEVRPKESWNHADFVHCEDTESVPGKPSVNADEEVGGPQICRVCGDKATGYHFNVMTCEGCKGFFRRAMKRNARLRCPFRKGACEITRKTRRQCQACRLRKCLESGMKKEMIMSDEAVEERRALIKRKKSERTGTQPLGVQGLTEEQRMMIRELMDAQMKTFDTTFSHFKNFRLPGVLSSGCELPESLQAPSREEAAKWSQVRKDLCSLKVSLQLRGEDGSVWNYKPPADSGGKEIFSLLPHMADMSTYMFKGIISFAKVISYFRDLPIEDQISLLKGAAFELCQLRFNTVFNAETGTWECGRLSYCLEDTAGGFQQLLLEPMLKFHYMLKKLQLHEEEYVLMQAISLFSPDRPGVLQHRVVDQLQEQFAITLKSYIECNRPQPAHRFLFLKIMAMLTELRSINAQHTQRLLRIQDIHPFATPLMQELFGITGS
Sequence of human Peroxisome Proliferator-activated Receptor delta (PPARd), PPARD (gene 5467) (Q03181 whole entry, looked up): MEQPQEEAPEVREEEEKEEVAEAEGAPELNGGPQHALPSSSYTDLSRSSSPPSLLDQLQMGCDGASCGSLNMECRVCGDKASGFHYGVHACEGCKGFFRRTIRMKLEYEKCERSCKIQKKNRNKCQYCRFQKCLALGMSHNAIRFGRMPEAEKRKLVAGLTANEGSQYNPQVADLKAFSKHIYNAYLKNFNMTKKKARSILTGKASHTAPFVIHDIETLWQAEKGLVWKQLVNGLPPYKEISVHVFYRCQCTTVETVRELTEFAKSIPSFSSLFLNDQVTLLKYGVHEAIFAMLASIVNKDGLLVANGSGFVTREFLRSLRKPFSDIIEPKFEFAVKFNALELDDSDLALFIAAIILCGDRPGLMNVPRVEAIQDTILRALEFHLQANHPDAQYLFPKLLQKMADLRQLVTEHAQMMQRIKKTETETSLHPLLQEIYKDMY
Sequence of human Retinoic Acid Receptor beta (RARb), RARB (gene 5915) (P10826 whole entry, looked up): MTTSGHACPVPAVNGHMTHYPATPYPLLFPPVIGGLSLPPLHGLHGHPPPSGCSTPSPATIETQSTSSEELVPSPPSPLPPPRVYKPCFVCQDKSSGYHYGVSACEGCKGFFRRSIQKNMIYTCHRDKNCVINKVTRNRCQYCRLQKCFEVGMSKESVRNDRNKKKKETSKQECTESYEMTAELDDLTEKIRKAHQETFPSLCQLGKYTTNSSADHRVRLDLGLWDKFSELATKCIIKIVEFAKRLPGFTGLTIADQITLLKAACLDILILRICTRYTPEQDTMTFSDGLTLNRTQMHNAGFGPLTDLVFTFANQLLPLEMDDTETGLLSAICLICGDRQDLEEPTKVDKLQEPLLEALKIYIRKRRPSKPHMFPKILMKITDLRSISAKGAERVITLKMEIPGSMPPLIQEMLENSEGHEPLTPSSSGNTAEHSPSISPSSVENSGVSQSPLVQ
Sequence of human Peroxisome Proliferator-activated Receptor alpha (PPARa), PPARA (gene 5465) (Q07869 whole entry, looked up, the tested form may be a part): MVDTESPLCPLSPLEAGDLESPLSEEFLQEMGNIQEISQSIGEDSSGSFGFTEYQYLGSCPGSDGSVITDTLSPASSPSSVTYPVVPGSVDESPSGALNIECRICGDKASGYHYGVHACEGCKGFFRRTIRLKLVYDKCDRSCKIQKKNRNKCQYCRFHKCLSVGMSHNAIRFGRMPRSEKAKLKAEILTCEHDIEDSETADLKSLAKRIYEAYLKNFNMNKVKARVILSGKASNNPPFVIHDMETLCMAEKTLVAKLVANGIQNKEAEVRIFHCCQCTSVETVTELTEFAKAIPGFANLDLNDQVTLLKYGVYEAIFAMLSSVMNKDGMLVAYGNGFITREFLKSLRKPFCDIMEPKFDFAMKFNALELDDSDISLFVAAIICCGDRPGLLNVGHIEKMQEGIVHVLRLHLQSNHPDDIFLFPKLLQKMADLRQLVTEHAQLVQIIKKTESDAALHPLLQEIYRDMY

On to `Nc1c(Cl)cc([N+](=O)[O-])cc1Cl`, for which the result in [1], in assay [2], in assay [3], in assay [4], in [5] and in assay [6] was inactive. Further, the result in assay [7] and in assay [8] was inactive.

Usually AC50 stands for the concentration giving half of the maximal activity seen. Regarding `CSC1=N[C@@](C)(c2ccccc2)C(=O)N1Nc1ccccc1`, the values for the AC50 in [1] and in [6] were 25.3 µM (active) and 18.9 µM (active), respectively. Further, the result in assay [2], in assay [3], in assay [7] and in assay [8] was inactive.

With `CCC(=NOC/C=C/Cl)C1=C(O)CC(C2CCOCC2)CC1=O` (configuration not stated), the outcome in assay [1], in [2], in [3], in [6], in assay [7] and in assay [8] was inactive.

Take `CC(C)[C@H](C(=O)O[C@H](C#N)c1cccc(Oc2ccccc2)c1)c1ccc(Cl)cc1`: the outcome in [1], in assay [2] and in [3] was inactive. In addition, the AC50 in [6] is 6.57 µM (active); in assay [7], 9.37 µM (active); in assay [8], 5 µM (active).

Take `COP(=O)(OC)OC(Br)C(Cl)(Cl)Br` (configuration not stated): the AC50 in [1] was 33.2 µM (active); in assay [3], 36.4 µM (active); in assay [6], 16 µM (active). Moreover, the compound was called inactive in assay [2], in [5], in assay [7] and in assay [9].

In the case of `S=C1NCCN1`, the outcome in assay [1], in [3], in assay [4], in [6], in [7] and in [8] was inactive.

In the case of `COP(=O)(NC(C)=O)SC` (configuration not stated), the result in assay [1], in assay [3], in assay [6] and in assay [7] was inactive.

With `COc1cc(OC)nc(Sc2cccc(Cl)c2C(=O)O)n1`, the outcome in assay [1], in [10], in assay [3], in assay [6] and in [7] was inactive.

`CCOP(=S)(OCC)Oc1ccc([N+](=O)[O-])cc1`: the result in [1], in [2], in assay [3] and in assay [6] was inactive. Moreover, the results for the AC50 in assay [7] and in [8] were 28.8 µM (active) and 19.9 µM (active), respectively.

Take `CCc1cccc(C)c1N(C(=O)CCl)C(C)COC` (configuration not stated): the outcome in [1], in [3], in [4], in [6] and in assay [8] was inactive. The AC50 in [7] was 13.5 µM (active).

Take `CSc1nnc(C(C)(C)C)c(=O)n1N`: the result in assay [1], in assay [3], in assay [4], in assay [5], in [6] and in [9] was inactive.

Take `CCc1cccc(CC)c1N(COC)C(=O)CCl`: the results for the AC50 in assay [1], in [6] and in [7] were 22.4 µM (active), 28.5 µM (active) and 1.79 µM (active), respectively. Besides, the compound was called inactive in assay [2], in [3], in assay [8] and in assay [9].

With `CC1(C(=O)Nc2ccc(O)c(Cl)c2Cl)CCCCC1`, the outcome in [1], in [2], in [3] and in assay [6] was inactive. In addition, the AC50 in assay [7] was 50 µM (active); in [8], 9.83 µM (active).

On to `CCOP(=O)(OCC)Oc1cc(C)nc(C(C)C)n1`, for which the outcome in assay [1], in assay [2], in assay [3], in assay [6] and in assay [7] was inactive.

As for `CCOP(=S)(Oc1cnc(C(C)(C)C)nc1)OC(C)C` (configuration not stated), the half-maximal activity concentration (AC50) in [1] is 31.9 µM (active); in [6], 33.3 µM (active). Moreover, the result in assay [2], in [3], in assay [5], in [7], in assay [8] and in assay [9] was inactive.

With `FC(F)C(F)(F)OCC(Cn1cncn1)c1ccc(Cl)cc1Cl` (configuration not stated), the AC50 is 28.4 µM (active) in assay [1], 13.2 µM (active) in [5] and 20 µM (active) in assay [6]. Also, the result in assay [2], in [3], in [4], in assay [7], in assay [8] and in [9] was inactive.

With `COc1cccc(C(=O)NN(C(=O)c2cc(C)cc(C)c2)C(C)(C)C)c1C`, the outcome in assay [1], in assay [3], in assay [4], in assay [5], in assay [6] and in assay [7] was inactive. Further, the compound was called inactive in assay [8].

`CNc1cnn(-c2cccc(C(F)(F)F)c2)c(=O)c1Cl`: the outcome in [1], in assay [2], in assay [3], in assay [4], in [5] and in [6] was inactive. Also, the call in [7], in assay [8] and in assay [9] was inactive.
